According to PMC5540273 (PLoS ONE, 2017):

Key:
Conditions in all cases: concentration: 1 μM,replicates: in singlicate; n = 1
[1] = tested on: T1, PCTK2
T1 construct: gene CDK17

[2] = tested on: T2, PCTK3
T2 construct: gene CDK18

[3] = tested on: PDGFRA
[4] = tested on: PDGFRB
[5] = tested on: PDPK1
[6] = tested on: PFTAIRE2
[7] = tested on: T3, PFTK1
T3 construct: gene CDK14

[8] = tested on: PHKG1
[9] = tested on: PHKG2
[10] = tested on: PIK3C2B
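Note: KINOMEscan kinase panel screen.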

Structure (SMILES)	%Inh [1]	%Inh [2]	%Inh [3]	%Inh [4]	%Inh [5]	%Inh [6]	%Inh [7]	%Inh [8]	%Inh [9]	%Inh [10]
O=C(Nc1n[nH]c2cc(-c3ccco3)ccc12)C1CC1 [SB-737447]	31%	28%	30%	59%	0%	0%	1%	0%	3%	6%
COc1ccc(Nc2nccc(N3CCC(NC(=O)c4cccc(C#N)c4)C3)n2)cc1 (centres unmarked) [GSK1379730]	0%	3%	0%	4%	26%	0%	0%	0%	0%	0%
Cc1cccc2c(-c3ccncc3)c(-c3ccc(F)cc3)nn12.Cl [GW461487]	0%	0%	0%	14%	0%	9%	11%	0%	0%	0%
COC(=O)Nc1nc2cc(Oc3ccc(NC(=O)Nc4cc(C(F)(F)F)ccc4Cl)cc3)ccc2[nH]1.Cl [GW697465]	11%	26%	86%	100%	0%	80%	39%	1%	0%	0%
Cn1ccc2ncnc(Oc3ccc(NC(=O)Nc4cc(C(C)(C)C)on4)c(Cl)c3)c21	8%	7%	98.9%	100%	0%	9%	0%	3%	9%	7%
C[C@@H](Oc1cc(-n2cnc3cc(-c4cnn(C)c4)ccc32)sc1C(N)=O)c1ccccc1Cl [GSK580432]	0%	19%	84%	99.8%	75%	7%	7%	0%	47%	0%
COc1cc2ncn(-c3cc(OCC4CCCCC4)c(C(N)=O)s3)c2cc1OC [GSK204559]	0%	21%	2%	66%	17%	34%	24%	4%	18%	0%
O=C(NOCC1CC1)c1cc(Br)c(F)c(F)c1Nc1ccc(I)cc1Cl	0%	0%	0%	13%	9%	0%	0%	0%	0%	0%
Cn1ccc2ncnc(Oc3ccc(NC(=O)Nc4cccc(C(F)(F)F)c4)c(F)c3)c21	17%	1%	99.1%	100%	17%	0%	0%	18%	0%	0%
C[C@@H](Oc1cc(-n2cnc3ccc(-c4ccncc4)cc32)sc1C(N)=O)c1ccccc1Cl [GSK483724]	0%	47%	8%	54%	0%	22%	26%	9%	0%	88%
CNC(=O)c1ccccc1Nc1nc(Nc2cccc(CS(C)(=O)=O)c2)ncc1C.O=CO [GSK1520489]	0%	18%	94%	99.9%	49%	0%	16%	63%	49%	0%
CC(C(=O)NC1CCN(c2ccnc(Nc3ccc(F)cc3)n2)C1)c1ccc(Cl)cc1 (centres unmarked) [GSK1379713]	0%	12%	3%	7%	0%	24%	2%	0%	0%	0%
CC(C)c1nc(-c2cccc(NS(=O)(=O)c3ccccc3)c2)c(-c2ccnc(Nc3ccc4c(c3)CN(C)CC4)n2)s1 [GSK1649598]	100%	100%	91.2%	100%	0%	85%	78%	0%	45%	20%
Cn1ccc2ncnc(Oc3ccc(NC(=O)Nc4ccnc(C(F)(F)F)c4)c(Cl)c3)c21	0%	0%	97%	100%	0%	5%	0%	24%	8%	0%
COc1cc(Nc2nccc(N3CCC(NC(=O)c4cccc(C#N)c4)C3)n2)cc(OC)c1OC (centres unmarked) [GSK1379751]	0%	0%	0%	70%	0%	0%	3%	0%	0%	0%
COc1cccc(CNC(=O)NC2CCN(c3ccnc(Nc4cc(OC)c(OC)c(OC)c4)n3)C2)c1 (centres unmarked) [GSK1379765]	0%	0%	6%	51%	4%	16%	11%	15%	0%	0%
Cn1ccc2ncnc(Oc3ccc(NC(=O)Nc4cccc(C(F)(F)F)c4)c(Cl)c3)c21	0%	8%	98.6%	100%	0%	3%	10%	0%	3%	0%
CCCC(=O)Nc1n[nH]c2ncccc12 [SB-601436]	0%	0%	0%	0%	0%	14%	9%	0%	0%	0%
O=C(NCC1CC1)c1ccc(-c2cc(C(=O)NC3CC3)ccc2F)cc1 [GW810445]	0%	0%	0%	0%	0%	0%	0%	0%	0%	0%
Cc1cccc(-c2nc(Nc3ccncc3)c3sccc3n2)n1 [GW869641]	0%	0%	36%	27%	7%	5%	0%	0%	5%	29%
Cl.c1ccc(Oc2ccc(Nc3ccnc4cc(-c5ccc(CN6CCNCC6)o5)ccc34)cc2)nc1 [GW567142]	0%	2%	78%	98.5%	0%	25%	11%	0%	0%	0%
CC(=O)Nc1ccc(-c2cc3ncnc(SCC(=O)O)c3s2)cc1	0%	24%	64%	88%	0%	4%	0%	21%	3%	6%

Structure (SMILES)	%Inh [1]	%Inh [2]	%Inh [3]	%Inh [4]	%Inh [5]	%Inh [6]	%Inh [7]	%Inh [8]	%Inh [9]	%Inh [10]
C[C@@H]1CCN(C(=O)N2CCCC2)C[C@@H]1N(C)c1ncnc2[nH]ccc12	0%	0%	21%	19%	0%	0%	0%	0%	5%	0%
Cn1cc(-c2cccc3c(N)c(C(N)=O)nnc23)cn1	2%	5%	12%	10%	2%	6%	0%	10%	0%	0%
CN1CCN(CCCNc2nccc(-c3c(-c4ccc(F)cc4)nn4cc(C(N)=O)ccc34)n2)CC1 [GW622475]	20%	12%	0%	63%	0%	33%	11%	14%	26%	8%
CC(=O)Nc1nc2cnc(Nc3cc(NC(=O)c4cccc(CC(C)(C)C#N)c4)ccc3C)nc2s1	47%	29%	99%	100%	39%	31%	14%	19%	0%	14%
CN(c1ccccc1CNc1nc(Nc2ccc3c(c2)CC(=O)N3)ncc1C(F)(F)F)S(C)(=O)=O	49%	4%	3%	83%	34%	35%	8%	35%	25%	0%
CCOC(=O)N1CCC(n2cnc(-c3ccc(F)cc3)c2-c2ccnc(N)n2)CC1 [SB-219952]	9%	32%	14%	23%	7%	25%	17%	0%	0%	56%
CC(=O)c1c(-c2ccncc2)[nH]c(-c2ccncc2)c1C [GW493036]	0%	54%	0%	7%	0%	0%	26%	0%	0%	0%
OCCn1cc(-c2cnc3nnn(Cc4ccc5ncccc5c4)c3n2)cn1	0%	0%	0%	0%	0%	0%	0%	5%	0%	0%
COC(=O)c1cccc(NC(=O)NC2CCN(c3ccnc(Nc4cc(OC)c(OC)c(OC)c4)n3)C2)c1 (centres unmarked) [GSK1379767]	24%	0%	6%	65%	0%	0%	20%	10%	2%	0%
COc1cccc(OC)c1C(=O)Nc1cccc(-c2nn3ccccc3c2-c2ccnc(Nc3cccc(F)c3)n2)c1 [GSK361065]	0%	3%	0%	90.2%	4%	2%	3%	1%	2%	0%
N#Cc1cccc(C(=O)NC2CCN(c3ccnc(Nc4ccc(F)cc4)n3)C2)c1 (centres unmarked) [GSK1379708]	0%	0%	0%	23%	13%	2%	11%	0%	0%	0%
CS(=O)(=O)Nc1ccc(-c2ccnc3[nH]ccc23)cc1 [GSK993273]	0%	0%	1%	61%	0%	16%	16%	2%	13%	0%
Nc1nccc(-c2ccc3c(N)n[nH]c3c2)n1 [GSK1034945]	0%	10%	0%	17%	34%	15%	10%	5%	13%	0%
CCn1c(-c2nonc2N)nc2cncc(Br)c21 [SB-738004]	14%	6%	50%	18%	6%	10%	25%	0%	0%	0%
O=C(Nc1ccc(Oc2ccc3nc(NC(=O)C4CC4)cn3n2)c(F)c1)c1cccn(-c2ccccc2)c1=O	5%	5%	96.3%	100%	0%	0%	0%	61%	0%	0%
Cc1nnc(-c2ccc3occ(-c4ccc(S(C)=O)cc4)c3n2)o1 (centres unmarked)	2%	0%	0%	0%	2%	0%	0%	0%	16%	0%
Cc1n[nH]c2cc(Nc3ccnc(Nc4cccc(CN5CCOCC5)c4)n3)ccc12 [GW682569]	12%	8%	75%	95.4%	0%	7%	20%	0%	0%	0%
O=C(Nc1cccc(Oc2ccc3nccn3n2)c1)Nc1cccc(C(F)(F)F)c1	0%	8%	99.8%	100%	0%	0%	1%	14%	0%	12%
NC(=O)c1ccc(-c2cc3ncnc(SCC(=O)O)c3s2)cc1	0%	2%	71%	80%	0%	0%	7%	0%	1%	0%
O=C1NCCc2[nH]c(-c3ccncc3)cc21	0%	1%	27%	17%	0%	0%	0%	0%	14%	21%
CSc1nccc(-c2c(-c3ccc(F)cc3)ncn2CCCN2CCOCC2)n1.Cl [SB-217146]	0%	0%	0%	12%	10%	0%	0%	11%	0%	0%
CCNCC(Cc1ccccc1)NC(=O)c1cc(Br)c(-c2ccnc3[nH]ccc23)s1.Cl.Cl (centres unmarked) [GSK1383280]	15%	0%	51%	75%	0%	0%	21%	27%	20%	0%
